PubChem BioAssay (Tox21)
Records with an inconclusive call do not appear. Calls of active or inactive are those of the source. Unless noted, the call rests on the fitted dose curve.

What was measured:
[1] = target: Thyrotropin receptor (Homo sapiens) (UniProt P16473); assay: qHTS assay to identify small molecule agonists of the thyroid stimulating hormone receptor (TSHR) signaling pathway (AID 1224843); further: nearly all actives have a fitted effect of over 45% in size
Outline: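 Screening of the Tox21 10K collection used HEK293 cells engineered with TSHR at 800 cells per well. After a 30-min room-temperature compound exposure, HTRF cAMP reagents were added and fluorescence recorded 1 h later.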

[2] = qHTS assay to identify small molecule agonists of the hypoxia (HIF-1) signaling pathway - cell viability counter screen (AID 1224844); further: nearly all actives have a fitted effect of over 50% in size
Outline: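 Cells (HRE-bla ME-180, 2,000 per well) sat 5 hrs at 37C, got compound for 17 hrs, were read for CCF4-AM FRET, and were finally lysed with CellTiter-Glo for a 30 min room-temperature luminescence read.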

[3] = qHTS assay to identify small molecule agonists of H2AX (AID 1224845; active means well fitted activation curve with a large enough effect in the signal ratio in the repeat runs, not every such curve was filed as active; the % refers to the signal ratio)
Outline: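 Phospho-H2AX Ser139 measured by HTRF (ex 320 nm; em 665 and 620 nm) after 24 hr antibody incubation. Compounds, 15 concentrations, 0.76% DMSO, were applied to CHO-K1 cells for 3hr at 37C before lysis.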

[4] = qHTS assay to identify small molecule agonists of the hypoxia (HIF-1) signaling pathway (AID 1224846; active means well fitted activation curve with a large enough effect in the signal ratio in the repeat runs, not every such curve was filed as active; the % refers to the signal ratio)
Outline: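 A low-serum medium (0.5% dialyzed FBS) holding 2,000 HRE-bla ME-180 cells per well is preincubated for 5 hrs, dosed with compounds by pintool, and kept a further 17 hrs at 37C, 5% CO2 before CCF4-AM FRET detection of beta-lactamase.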

[5] = qHTS assay to identify small molecule agonists of H2AX - cell viability counter screen (AID 1224847);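 further: wild-type CHO-K1 cells; top concentration of the series differs between compounds; nearly all actives have a fitted effect of over 30% in size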
Outline: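 After overnight plating of 1000 CHO-K1 cells per well, a 15-concentration compound series was applied for 3 hr at 37C. Luminescence from CellTiter-Glo, read following 30 min at room temperature, reflected cell viability.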

[6] = qHTS assay to identify small molecule antagonists of the estrogen related receptor (ERR) signaling pathway from Tox21 library (AID 1224848; active means well fitted curve in the direction sought with a large enough effect in the repeat runs; an effect the other way counts as inactive or inconclusive; further: nearly all actives have a fitted effect of over 50% in size)
Outline: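 Antagonist-mode screen of the Tox21 10K library in an NTP-provided ERR reporter cell line; 18 h compound exposure at 37 C, luminescence measured with ONE-Glo.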

[7] = qHTS assay to identify small molecule agonists of the estrogen related receptor (ERR) signaling pathway from Tox21 library (AID 1224849); conditions: ERR reporter cell line, ONE-Glo luciferase, 18 h; at 92.4 µM (top of the series) unless noted; further: nearly all actives have a fitted effect of over 15% in size
Outline: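 Screening used an NTP-provided ERR luciferase cell line. Compounds in DMSO were added 6 h after seeding and left 18 h at 37 C before a 30 min ONE-Glo step and luminescence reading.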

[8] = qHTS RealTime-Glo MT Cell Viability Assay in HepG2 cells - 24 hour (AID 1224867; active means well fitted curve in the direction sought with a large enough effect in the repeat runs; an effect the other way counts as inactive or inconclusive; further: nearly all actives have a fitted effect of over 50% in size)
Outline: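 Compound treatment began 5 h after plating HepG2 cells (600/well) with NanoLuc luciferase and prosubstrate. Plates stayed at 37 C for 40 h; luminescence was captured at six time points, 0 h through 40 h.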

[9] = qHTS RealTime-Glo MT Cell Viability Assay in HEK293 cells - 32 hour (AID 1224868; active means well fitted curve in the direction sought with a large enough effect in the repeat runs; an effect the other way counts as inactive or inconclusive; further: top concentration of the series differs between compounds; nearly all actives have a fitted effect of over 50% in size)
Outline: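 Quantitative high-throughput screen of the Tox21 10K library in HEK293: cells and RealTime-Glo reagents plated together, compound added at 5 h, luminescence monitored through 40 h at 37 C.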

[10] = A CellTox Green Cytotoxicity Assay to monitor cytotoxicity in HEK293 cells - 0 hour (AID 1224869; active means well fitted curve in the direction sought with a large enough effect in the repeat runs; an effect the other way counts as inactive or inconclusive; further: nearly all actives have a fitted effect of over 50% in size; further: potency means the concentration at half of the fitted maximal effect)
Outline: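 Fluorescence intensity, read at 0, 8, 16, 24, 32 and 40 h of compound treatment, reflected dye binding to DNA of dead HEK293 cells; compounds (23 nL, DMSO) were added 5 h after plating cells with reagent.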
On the % scale 0 is the no-effect control and ±100 the full control effect.

Sequence of Thyrotropin receptor (Homo sapiens) (P16473 whole entry, looked up): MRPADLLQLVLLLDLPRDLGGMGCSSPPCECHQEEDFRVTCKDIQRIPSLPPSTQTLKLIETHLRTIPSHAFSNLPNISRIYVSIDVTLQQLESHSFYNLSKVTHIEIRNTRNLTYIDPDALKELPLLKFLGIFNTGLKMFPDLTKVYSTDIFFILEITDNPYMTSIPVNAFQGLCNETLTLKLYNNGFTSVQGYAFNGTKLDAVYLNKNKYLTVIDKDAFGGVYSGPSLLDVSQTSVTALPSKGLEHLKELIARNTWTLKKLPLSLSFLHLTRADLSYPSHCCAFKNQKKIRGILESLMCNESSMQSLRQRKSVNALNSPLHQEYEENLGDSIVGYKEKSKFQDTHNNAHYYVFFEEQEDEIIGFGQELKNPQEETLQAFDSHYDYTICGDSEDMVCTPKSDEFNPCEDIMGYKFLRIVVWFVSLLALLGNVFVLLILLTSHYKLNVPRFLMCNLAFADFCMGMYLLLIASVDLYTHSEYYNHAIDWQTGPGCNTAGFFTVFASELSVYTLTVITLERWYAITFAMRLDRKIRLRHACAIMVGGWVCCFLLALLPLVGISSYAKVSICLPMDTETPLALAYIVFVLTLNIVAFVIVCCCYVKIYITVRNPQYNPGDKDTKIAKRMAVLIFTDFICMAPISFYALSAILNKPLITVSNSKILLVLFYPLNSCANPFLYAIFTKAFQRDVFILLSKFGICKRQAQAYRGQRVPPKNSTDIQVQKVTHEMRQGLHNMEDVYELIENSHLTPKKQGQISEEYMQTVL

CC1CCN(CCCC(=O)c2ccc(F)cc2)CC1
inactive: outcome [1] | Potency [2] | outcome [3] | outcome [4] | Potency [5] | Potency [6] | activity change, positive = activation [7] 6.1% [at 42.5 µM] | outcome [8] | Potency [9] | Potency [10]

CC(=O)O[C@H](CC(=O)[O-])C[N+](C)(C)C
inactive: outcome [1] | Potency [2] | outcome [3] | outcome [4] | Potency [5] | Potency [6] | activity change, positive = activation [7] -2.17% | outcome [8] | Potency [9] | Potency [10]

CN(C)C(=O)Nc1ccccc1
inactive: outcome [1] | Potency [2] | outcome [3] | outcome [4] | Potency [5] | Potency [6] | activity change, positive = activation [7] 3.55% | outcome [8] | Potency [9] | Potency [10]

Nc1ccn(C2CO[C@H](CO)O2)c(=O)n1 (some centres undefined)
inactive: outcome [1] | Potency [2] | outcome [3] | outcome [4] | Potency [5] | Potency [6] | activity change, positive = activation [7] 0.852% [at 42.5 µM] | outcome [8] | Potency [9]
active: Potency [10] 16.9 µM

CO
inactive: outcome [1] | Potency [2] | outcome [3] | outcome [4] | Potency [5] | Potency [6] | activity change, positive = activation [7] -0.295% | outcome [8] | Potency [9] | Potency [10]

CC(C)(O)Cc1ccccc1
inactive: outcome [1] | Potency [2] | outcome [3] | outcome [4] | Potency [5] | Potency [6] | activity change, positive = activation [7] -2.35% | outcome [8] | Potency [10]

C=C(C)C(=O)OCCC(C)OC(=O)C(=C)C (centres undefined)
inactive: outcome [1] | Potency [2] | outcome [3] | outcome [4] | Potency [5] | Potency [6] | activity change, positive = activation [7] 3.72% | outcome [8] | Potency [9] | Potency [10]

COc1ccc2cc(C=O)ccc2c1
inactive: outcome [1] | Potency [2] | outcome [3] | outcome [4] | Potency [5] | Potency [6] | activity change, positive = activation [7] 3.74% [at 42.5 µM] | outcome [8] | Potency [9] | Potency [10]

CCCCCCCCC=O
inactive: outcome [1] | Potency [2] | outcome [3] | outcome [4] | Potency [5] | Potency [6] | activity change, positive = activation [7] -1.48% | outcome [8] | Potency [9] | Potency [10]

CCCCCCCCN(C)CCCCCCCC
inactive: outcome [1] | Potency [2] | outcome [3] | outcome [4] | Potency [5] | Potency [6] | activity change, positive = activation [7] 18.3% | outcome [8] | Potency [9] | Potency [10]

COc1cccc(Br)c1
inactive: outcome [1] | Potency [2] | outcome [3] | outcome [4] | Potency [5] | Potency [6] | activity change, positive = activation [7] 0.21% | outcome [8] | Potency [9] | Potency [10]
